Reference: the supplement of paper PMC6555819

Experiments:
Assay in all cases: PBM binding z-score (relative to random genomic background probes); higher = stronger binding; sequences stand for … in GC…GCGATTGACAGCGTAGAATGAAGG
[1] = system: FXR:RXRa (NR concentration 270 nM, RXRa partner concentration 90 nM)
How it was run: (§1)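 Each nuclear receptor dimer, without ligand, was incubated for 1 h on custom Agilent 4×180K protein-binding microarrays. Binding was detected with antibodies against each partner (one per run), and scanned fluorescence was regression-normalized. The binding z-scores are referenced to random human genomic background probes.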

[2] = system: LXRa:RXRa (NR concentration 270 nM, RXRa partner concentration 90 nM)
How it was run: as §1

[3] = system: LXRa homodimer (NR concentration 270 nM)
How it was run: as §1

[4] = system: LXRb:RXRa (NR concentration 270 nM, RXRa partner concentration 90 nM)
How it was run: as §1

[5] = system: LXRb homodimer (NR concentration 270 nM)
How it was run: as §1

[6] = system: PPARa:RXRa (NR concentration 270 nM, RXRa partner concentration 90 nM)
How it was run: as §1

[7] = system: PPARg:RXRa (NR concentration 180 nM, RXRa partner concentration 90 nM)
How it was run: as §1

[8] = system: PPARg:RXRa 270nM:90nM, anti-RXR (NR concentration 270 nM, RXRa partner concentration 90 nM)
How it was run: as §1

[9] = system: PPARg:RXRa 30nM:10nM, anti-RXR (NR concentration 30 nM, RXRa partner concentration 10 nM)
How it was run: as §1

[10] = system: PPARg:RXRa 90nM:30nM, anti-RXR (NR concentration 90 nM, RXRa partner concentration 30 nM)
How it was run: as §1

[11] = system: PPARg:RXRa DBDmut IVT, anti-RXR (DBD mutation: RXRa K156A/R161A, NR concentration 270 nM, RXRa partner concentration 90 nM)
How it was run: as §1

[12] = system: PPARg:RXRa IVT, anti-PPARg (NR concentration 270 nM, RXRa partner concentration 90 nM)
How it was run: as §1

[13] = system: PPARg DBDmut:RXRa IVT, anti-PPARg (DBD mutation: PPARg1 K132A/R137A, NR concentration 270 nM, RXRa partner concentration 90 nM)
How it was run: as §1

[14] = system: PPARg DBDmut IVT, anti-PPARg (DBD mutation: PPARg1 K132A/R137A, NR concentration 270 nM)
How it was run: as §1

[15] = system: PPARg homodimer (NR concentration 180 nM)
How it was run: as §1

[16] = system: PXR:RXRa (NR concentration 270 nM, RXRa partner concentration 90 nM)
How it was run: as §1

[17] = system: PXR homodimer (NR concentration 270 nM)
How it was run: as §1

[18] = system: RARa:RXR (NR concentration 270 nM, RXRa partner concentration 90 nM)
How it was run: as §1

[19] = system: RARa homodimer (NR concentration 270 nM)
How it was run: as §1

[20] = system: RARb:RXRa (NR concentration 270 nM, RXRa partner concentration 90 nM)
How it was run: as §1

Sequence | PBM binding z-score [1] | PBM binding z-score [2] | PBM binding z-score [3] | PBM binding z-score [4] | PBM binding z-score [5] | PBM binding z-score [6] | PBM binding z-score [7] | PBM binding z-score [8] | PBM binding z-score [9] | PBM binding z-score [10] | PBM binding z-score [11] | PBM binding z-score [12] | PBM binding z-score [13] | PBM binding z-score [14] | PBM binding z-score [15] | PBM binding z-score [16] | PBM binding z-score [17] | PBM binding z-score [18] | PBM binding z-score [19] | PBM binding z-score [20]
ACTACTAGTTGACTTAGGGCAACCGATACGACGC | 0.249 | 0.17 | 0.195 | 0.0613 | 0.134 | 0.123 | 1.04 | 0.267 | 0.432 | 0.312 | 0.365 | 0.47 | 0.77 | 0.857 | 0.669 | 0.14 | -0.0753 | 0.458 | 0.347 | 0.59
TCATATAGGTAAACAGGTGAAGGTCCGTAAGTTA | 0.526 | 0.84 | 0.00797 | 0.841 | -0.136 | 2.21 | 2.67 | 3.2 | 4.31 | 3.46 | 4.86 | 4.7 | 1.09 | 0.987 | 1.53 | 0.741 | 0.241 | 0.898 | 0.337 | 0.842
GGAACGAGGGCAAGATGATAGCAGAGTTTGATGG | 0.506 | 0.313 | -0.287 | 0.0342 | -0.415 | 1.25 | 1.39 | 0.84 | 0.0817 | 0.398 | 3.59 | 2.4 | -0.698 | -0.398 | 0.136 | 0.418 | 0.432 | 0.145 | 0.345 | 2.19
CCTGCTAGGTCAATGGTCAGATAAAGCAGCTCGC | 2.9 | 2.29 | 0.316 | 1.61 | -0.124 | 3.15 | 4.67 | 5.1 | 2.77 | 4.96 | 4.27 | 4 | -0.328 | -0.659 | 1.01 | 0.646 | -0.497 | 1.44 | 0.218 | 3.65
CCTAGCAGGCCAGGGTCACTCTAGCATTTCGCTT | 1.58 | 1.43 | -0.629 | 1.71 | -0.953 | 2.59 | 0.377 | 1.19 | -0.703 | -0.00564 | 0.274 | 0.7 | -1.19 | -1.73 | 0.937 | 2.39 | -0.295 | 3.03 | -0.305 | 2.52
CGTCCAAGGCCAGAGAGGTCAGTGAATGCCGAGT | 1.34 | 1.44 | 0.491 | 1.74 | -0.859 | 2.28 | 0.0517 | 0.653 | -0.871 | -0.148 | 0.239 | 0.381 | -0.198 | -1.31 | 0.821 | 3.1 | 3.64 | 2.39 | -0.0907 | 3.41
GCTAGTTGGTCAGTAAGAGGTCACACACCGGTCG | 2.76 | 3.64 | 4.57 | 3.51 | 0.636 | 3.99 | 1.86 | 2.95 | 1.14 | 2.34 | 0.963 | 2.75 | 0.167 | 0.349 | 2.96 | 4.78 | 1.57 | 5.53 | 2.06 | 3.73
